KCNQ2 inh = blocks the rat KCNQ2 potassium channel; O88943; CHO-K1 KCNQ2, FluxOR thallium flux, 20 min; hits give low values; B-score at 10 µM; 310,000 compounds, 1.1% hits; AID 2156;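 active means fluorescence ratio B-score at most minus 3 library SDs, with starting brightness B-score within 2 library SDs, cut at about -5.5 in these data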
Target sequence (O88943 whole entry, looked up): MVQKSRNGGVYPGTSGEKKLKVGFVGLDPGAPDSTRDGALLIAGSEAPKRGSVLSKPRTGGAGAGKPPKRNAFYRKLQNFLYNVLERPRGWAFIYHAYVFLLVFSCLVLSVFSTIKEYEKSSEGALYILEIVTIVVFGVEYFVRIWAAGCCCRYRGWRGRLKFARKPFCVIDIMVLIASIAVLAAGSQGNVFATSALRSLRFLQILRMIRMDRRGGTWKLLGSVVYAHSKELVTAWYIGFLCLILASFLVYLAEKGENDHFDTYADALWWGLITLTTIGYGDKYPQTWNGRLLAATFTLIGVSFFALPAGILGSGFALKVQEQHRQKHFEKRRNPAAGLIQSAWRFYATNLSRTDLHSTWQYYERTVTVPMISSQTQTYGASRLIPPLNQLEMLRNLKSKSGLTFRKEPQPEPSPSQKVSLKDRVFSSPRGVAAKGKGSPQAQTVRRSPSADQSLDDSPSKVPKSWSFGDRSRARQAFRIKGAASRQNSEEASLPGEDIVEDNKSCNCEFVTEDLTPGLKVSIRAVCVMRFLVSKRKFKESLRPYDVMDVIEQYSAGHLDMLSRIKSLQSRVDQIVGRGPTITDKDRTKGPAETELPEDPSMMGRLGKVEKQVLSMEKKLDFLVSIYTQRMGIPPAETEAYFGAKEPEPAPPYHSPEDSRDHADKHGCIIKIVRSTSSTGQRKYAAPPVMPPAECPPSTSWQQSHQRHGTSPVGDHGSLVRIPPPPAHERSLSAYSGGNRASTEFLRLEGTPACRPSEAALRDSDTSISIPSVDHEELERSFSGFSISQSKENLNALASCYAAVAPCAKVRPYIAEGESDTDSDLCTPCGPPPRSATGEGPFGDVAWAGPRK
KCNQ2 pot = potentiators of rat KCNQ2 potassium channel. AID 2239. B-score at 10 µM. CHO-K1 KCNQ2, FluxOR thallium flux fluorescence; hits give high values. 310,000 compounds, 0.54% hits. O88943;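 active means fluorescence ratio B-score at least 3 SD of library B-scores, with initial fluorescence B-score within 3 of them, cut at about 5.3 in these data; same plate scores as AID 2156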;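 further: B-score of peak minus minimum over baseline fluorescence ratio after K+ and Tl+ stimulus; positive B-score means potentiation of KCNQ2 with more thallium influx and brighter signal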
* = called active by the depositor. An excerpt weighted towards active compounds, which were near 1.6% of everything screened.

How did Cc1cc(Br)c(NC(=O)CN(C)CCOc2ccccc2)c(Br)c1 do in these assays?
KCNQ2 inh: inactive

What do the screens show for `Cc1ccc(C(=O)Nc2ccccc2C(=O)N2CC3(C)CC2CC(C)(C)C3)cc1` (stereo not drawn)?
KCNQ2 inh: -6.06*; KCNQ2 pot: -6.06

Results for O=C(CSc1n[nH]c(=O)n1-c1cccnc1)Nc1ccccc1Cl ?
KCNQ2 inh: inactive; KCNQ2 pot: 0.39

What do the screens show for `NC(=S)NN=C(Cc1ccccc1)Cc1ccccc1`?
KCNQ2 inh: -5.63*; KCNQ2 pot: -5.63

Results for NC(CSCc1cccc(Br)c1)C(=O)O (stereo not drawn) ?
KCNQ2 inh: -5.95*; KCNQ2 pot: -5.95

Results for CC12CCC(=O)N1C(C(=O)NCc1ccccc1Cl)CS2 (stereo not drawn) ?
KCNQ2 inh: -5.84*; KCNQ2 pot: -5.84

How did Cc1[nH]c2c(C)cccc2c(=O)c1CN1CCCCCC1 do in these assays?
KCNQ2 inh: inactive

Results for CN(C)c1ccc(/C=N/NC(=O)c2sccc2-n2cccc2)cc1 ?
KCNQ2 inh: inactive; KCNQ2 pot: 0.56

Results for c1ccc(-c2nc(N3CCCCC3)nc3ccccc23)cc1 ?
KCNQ2 inh: inactive

What do the screens show for `Cc1nc(N2CCN(c3ccccn3)CC2)c2c(C)c(C(=O)Nc3ccc(Br)cc3C)sc2n1`?
KCNQ2 inh: -5.98*; KCNQ2 pot: -5.98

What do the screens show for `Cn1c(SCC(=O)N2c3ccccc3Sc3ccccc32)nc2ccccc21`?
KCNQ2 inh: inactive

What do the screens show for `CCn1c(C)c(C)c2cc(C(=O)N3CCc4ccccc4C3)ccc21`?
KCNQ2 inh: -6.04*; KCNQ2 pot: -6.04

Results for Cc1ccc2c(C)c(C(=O)NCCN3CCOC3=O)oc2c1C ?
KCNQ2 inh: inactive; KCNQ2 pot: 5.47*

How did Cc1cccc(C)c1OCc1cc(C(=O)N(Cc2nccn2C)C(C)C)no1 do in these assays?
KCNQ2 inh: inactive; KCNQ2 pot: 0.92

How did COc1ccccc1NC(=O)c1csc2c1CCCC2 do in these assays?
KCNQ2 inh: inactive

Results for CCCCCCCCNc1nc(Cl)nc(NCc2ccco2)n1 ?
KCNQ2 inh: inactive; KCNQ2 pot: 0.34

Results for Cc1noc(C)c1COc1ccc(C(=O)OCc2nnc(-c3ccc(Cl)cc3)o2)cc1 ?
KCNQ2 inh: -7.63*; KCNQ2 pot: -7.63

Results for COCCN(C(=O)COC(=O)C1(C)CC1(Cl)Cl)c1c(N)n(Cc2ccccc2)c(=O)[nH]c1=O (stereo not drawn) ?
KCNQ2 inh: inactive; KCNQ2 pot: 0.47

What do the screens show for `CCC(=O)N1CCN(c2cc(N3CCCC3)c(F)cc2[N+](=O)[O-])CC1`?
KCNQ2 inh: inactive; KCNQ2 pot: 0.05

Results for CCN(CC)CC(=O)Nc1sc(C)cc1C(=O)c1ccccc1 ?
KCNQ2 inh: inactive

What do the screens show for `Cc1nc(OCC(=O)c2ccc(Cl)cc2)c(C#N)c2c1COC(C)(C)C2`?
KCNQ2 inh: inactive; KCNQ2 pot: 0.81

What do the screens show for `Cc1cnc(C(=O)Oc2ccc(-c3ccccc3)cc2)cn1`?
KCNQ2 inh: inactive; KCNQ2 pot: 0.01

What do the screens show for `COc1ccc2nc(N3CCCC(C(=O)NCCCN4C(C)CCCC4C)C3)sc2c1` (stereo not drawn)?
KCNQ2 inh: inactive; KCNQ2 pot: 1.4

How did CCOC(=O)C1=C(C)OC(N)=C(C#N)C1c1cc2c(cc1[N+](=O)[O-])OCO2 (stereo not drawn) do in these assays?
KCNQ2 inh: inactive

How did Cc1cc(OC(=O)c2cc(C(F)(F)F)cc(C(F)(F)F)c2)c([N+](=O)[O-])c(=O)[nH]1 do in these assays?
KCNQ2 inh: inactive; KCNQ2 pot: 0.52

How did COc1ccc(OC)c(N2C(=NC(=O)C3CCCCC3)SC3CS(=O)(=O)CC32)c1 (stereo not drawn) do in these assays?
KCNQ2 inh: inactive; KCNQ2 pot: 1.6

Results for COc1cc(Br)c(/C=C/c2ccc3cccc(O)c3n2)cc1OC ?
KCNQ2 inh: inactive; KCNQ2 pot: 0.09

Results for O=C(c1cc(-c2ccc(Cl)cc2)nc2ccccc12)N1CCOCC1 ?
KCNQ2 inh: inactive

What do the screens show for `c1ccc(Cn2c(CNc3nc4ccccc4n3CCN3CCOCC3)nc3ccccc32)cc1`?
KCNQ2 inh: -5.96*; KCNQ2 pot: -5.96

Results for CCOC(=O)/C=C1/N(C)c2ccccc2C1(C)C ?
KCNQ2 inh: inactive; KCNQ2 pot: 1.94

What do the screens show for `Cc1nnc(SC(C)C(=O)Nc2ccc(Cl)cn2)n1Cc1ccccc1` (stereo not drawn)?
KCNQ2 inh: -6.15*; KCNQ2 pot: -6.15

How did COc1cccc(CN(C)C(=O)c2[nH]c(C)c(C(C)=O)c2C)c1OC do in these assays?
KCNQ2 inh: inactive; KCNQ2 pot: 0.84

Results for COC(=O)C/C=C/[C@@H](C)[C@@H](/C=N/OC[C@H]1O[C@H](c2ccccc2)C=C[C@@H]1Oc1ccc(OC)cc1)OC ?
KCNQ2 inh: -6.9*; KCNQ2 pot: -6.9

What do the screens show for `Cc1cccc(C(=O)OCC(=O)N(C)c2ccccc2)c1C`?
KCNQ2 inh: inactive

What do the screens show for `Cc1ccc(C)c(NC(=O)CCC(=O)NN=C2CCCC2)c1`?
KCNQ2 inh: inactive; KCNQ2 pot: 0.44

Results for COc1ccc(C(=O)Nc2cccc3ccccc23)cc1 ?
KCNQ2 inh: inactive

How did C/C(=N\OCc1nc2ccccc2c(=O)n1/N=C/c1cc([N+](=O)[O-])ccc1O)c1ccccc1 do in these assays?
KCNQ2 inh: inactive; KCNQ2 pot: 2.15

How did Cc1ccc(/C=C/C(=O)c2ccccc2O)cc1 do in these assays?
KCNQ2 inh: inactive

Results for Cc1ccc(C)c(NC(=O)c2cc(C)nc3ccccc23)c1 ?
KCNQ2 inh: -5.87*; KCNQ2 pot: -5.87

How did CC(C(=O)NCC1CCCCC1)N(C)Cc1ccc(Br)cc1 (stereo not drawn) do in these assays?
KCNQ2 inh: inactive

What do the screens show for `CCCCN1C(=O)C(=O)N(CC(=O)Nc2cc(S(=O)(=O)N(C)C)ccc2C)C1=O`?
KCNQ2 inh: inactive; KCNQ2 pot: 0.91

What do the screens show for `Cc1nnc(SCC(=O)Nc2ccc(O)cc2)c2ccccc12`?
KCNQ2 inh: -5.63*; KCNQ2 pot: -5.63

Results for CCOC(=O)C1CCN(c2nc3ccccc3n2CC(=O)c2ccccc2)CC1 ?
KCNQ2 inh: inactive

Results for c1ccc(COc2ccccc2CNC2CCCC2)cc1 ?
KCNQ2 inh: inactive; KCNQ2 pot: 2.24

What do the screens show for `COc1cc(Br)c(CC(=O)NC2CC2)cc1OC`?
KCNQ2 inh: inactive; KCNQ2 pot: 1.53

How did O=C(CCc1ccccc1)Nc1ccc(NC(=O)c2ccco2)cc1 do in these assays?
KCNQ2 inh: inactive; KCNQ2 pot: 0.76

Results for O=C(NCC(c1ccco1)N1CCc2ccccc2C1)c1cccc(F)c1 (stereo not drawn) ?
KCNQ2 inh: -5.85*; KCNQ2 pot: -5.85

Results for Cc1oc2c(cc(NS(=O)(=O)c3ccc(F)cc3)c3ccccc32)c1C(=O)O ?
KCNQ2 inh: inactive

What do the screens show for `CN(Cc1ccsc1)C(=O)CCc1nnc(CCCc2ccccc2)o1`?
KCNQ2 inh: inactive

What do the screens show for `C=CCOc1ccc(C2C(C(=O)c3ccc(C)o3)=C(O)C(=O)N2Cc2cccnc2)cc1` (stereo not drawn)?
KCNQ2 inh: inactive

Screening data (PubChem BioAssay)
